This is a sample that favours compounds with a hit; in the whole collection about 5.7% have one here.
NPSR antag: blocks cAMP signaling of the human neuropeptide S receptor; Potency, µM (doses to about 38.3 µM), inactives show at the highest dose activity change, negative = inhibition, actives largely listed as inhibitors; Q6W5P4; CHO-NPSR cells, cAMP TR-FRET, antagonist mode; 220,000 compounds, 1% hits; also: nearly all actives have a fitted effect of over 50% in size
Gal4-VP16 FLuc: counter-screen for ROR gamma inhibitors: Gal4-VP16 reporter; Drosophila S2 Gal4-VP16 UAS-luciferase, luminescence, 20 h; Potency, µM (top dose mostly 53.6 µM), for inactives: top-dose activity, negative = inhibition, actives largely listed as inhibitors; 310,000 compounds, 3.5% hits;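 also: Gal4-VP16 expression switched on by copper sulfate through the metallothionein promoter; nearly all actives have a fitted effect of over 50% in size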
B2AR arrestin: recruits beta-arrestin to the human beta2-adrenergic receptor | beta-arrestin recruitment to beta2AR, cell-based reporter | Potency, µM (doses to about 46.1 µM), for the others: at the highest dose activation, actives largely listed as activators | 330,000 compounds, 0.02% hits;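 also: 0% = DMSO controls and full agonism = EC100 isoproterenol or metaproterenol; nearly all actives have a fitted effect of over 65% in size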
RORgamma inh: inhibitors of mouse ROR gamma transcriptional activity; Potency, µM (top dose mostly 53.6 µM), for the others: at the highest dose activity change, negative = inhibition, most hits filed as inhibitors; P51450; AID 2551; 310,000 compounds, 5.4% hits; Drosophila S2 Gal4-RORgamma UAS-luciferase reporter, 20 h; also: nearly all actives have a fitted effect of over 60% in size
Target sequence (P51450 whole entry, looked up, the tested form may be a part): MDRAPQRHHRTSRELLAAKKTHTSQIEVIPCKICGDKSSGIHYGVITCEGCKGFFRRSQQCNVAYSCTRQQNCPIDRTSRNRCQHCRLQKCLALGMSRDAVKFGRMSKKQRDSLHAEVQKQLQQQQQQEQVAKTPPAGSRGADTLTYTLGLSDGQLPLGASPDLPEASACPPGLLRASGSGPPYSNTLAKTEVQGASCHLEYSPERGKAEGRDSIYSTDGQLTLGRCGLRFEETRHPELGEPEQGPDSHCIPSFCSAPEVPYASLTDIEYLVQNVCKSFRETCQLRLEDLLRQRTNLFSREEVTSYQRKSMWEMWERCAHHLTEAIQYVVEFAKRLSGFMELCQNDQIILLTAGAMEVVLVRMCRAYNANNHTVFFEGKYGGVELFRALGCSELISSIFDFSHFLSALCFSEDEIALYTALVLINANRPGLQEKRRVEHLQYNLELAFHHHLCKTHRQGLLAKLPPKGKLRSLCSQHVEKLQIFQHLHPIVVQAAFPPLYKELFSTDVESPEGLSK
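Stable Schneider cell line, Gal4 DNA-binding domain fused to ROR gamma, UAS-luciferase. Cmpd 1 hr RT → CuSO4 700 uM final → 20 hr RT → luciferase reagent 10 min → luminescence.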
The depositor's hits bear a star; u = inconclusive; x = not tested or not shown; [ ] = another dose, or the depositor's remark. Calls follow the shape of the dose curve; as a rule, active = well fitted curve in the direction sought with a large enough effect; inconclusive = small, poorly fitted or top-dose-only effect, or another doubt; inactive = no such curve, though single readings can be large; an effect the other way counts as inactive or inconclusive. Unless noted, % is scaled to controls: 0 for no effect and ±100 for the full control effect; potency is read from the fitted curve at half-maximal effect.

SMILES	NPSR antag	Gal4-VP16 FLuc	B2AR arrestin	RORgamma inh
COc1ccc(NC(=S)Nc2cccc(Cl)c2)cc1OC	1%	8%	0%	u
CCOc1ccc(NC(=O)Cn2nnc(C(=O)NCc3ccc4c(c3)OCO4)c2N)cc1	x	-19%	0%	-33%
Cn1cccc1C(=O)N1CCC2(CC1)CN(C(=O)Nc1cccc(C#N)c1)C2	x	4%	x	-3%
COc1cccc(/C=N/Nc2nccnc2Cl)c1O	-3%	7.1µM*	0%	3.2µM*
COC(=O)C(C(C)=O)C(NC(=O)NCc1ccccc1)c1ccccc1 (centres undefined)	x	-7%[10 µM]	x	6%[10 µM]
CCNc1ncc2nc(-c3ccccc3)c(=O)n(C3CC3)c2n1	x	-5%	x	-6%
O=C(NN=C1CCCCC1)Nc1ccccc1Cl	x	x	0%	x
COc1ccc2oc(=N)c(C(=O)Nc3cccc(C)c3C)cc2c1	x	-28%	-1%	3.2µM*
Fc1ccc(Nc2ncnc3ccc(-c4ccoc4)cc23)cc1	x	-11%	x	u
Cc1cccc(N2CCN(C3=NC(=O)C(Cc4ccccc4)S3)CC2)c1 (centres undefined)	-11%[46.1 µM]	-9%	0%	14%
COc1cc(/C=C2\SC(=S)N(CC(=O)Nc3ccccn3)C2=O)cc(OC)c1OC	u	-6%	0%	-5%
O=C(Nc1ccc(Cl)cc1)Nc1ccccc1Sc1ncc([N+](=O)[O-])s1	u	u	-1%	11µM*
FC(F)(F)c1nc2cc3nc4ccccc4[nH]c3cc2n1	13µM*	-7%	-1%	-5%
Oc1[nH]c2c(Cl)cc(Cl)cc2c1N=NC(=S)NCC1CCCO1 (centres undefined)	-26%[46.1 µM]	1.1µM*	1%	1.3µM*
C/C(=N\NC(=O)Cc1ccccc1)c1ccc(Br)s1	x	2%	0%	-18%
O=C(Nc1nc2ccccc2n1Cc1ccc(Cl)cc1)c1ccco1	u	2µM*	0%	0.71µM*
COc1ccc(-c2nnc(NC(=O)C3CC3)o2)cc1	17%	10µM*	0%	5µM*
CCNC(=S)Nc1cc(Cl)ccc1Oc1ccccc1	-3%	10µM*	2%	4.5µM*
CCN(Cc1ccncc1)C(=O)C(CO)c1ccccc1 (centres undefined)	-6%[46.1 µM]	3%	x	1%
COC(=O)CC1C(=O)NCCN1C(=O)CSc1nc2ccccc2c(=O)n1CC(C)C (centres undefined)	5%	u	0%	11µM*
Cc1cccc(CS(=O)(=O)c2ncc(Cl)c(C(=O)Nc3c(C)cccc3C)n2)c1	x	8.9µM*	0%	u
Cc1[nH]n(-c2ccccc2)c(=O)c1N=Nc1c(Cl)cccc1Cl	x	u	0%	13µM*
CC1(C)C2C/C(=N\O)C(C)(/[N+]([O-])=C/c3cccc([N+](=O)[O-])c3)CC21 (centres undefined)	13%	1%[10 µM]	0%	8%
Cc1cc(N/N=C/c2c(O)ccc3ccccc23)nc(-c2ccccc2O)n1	-1%	4µM*	0%	7.1µM*
O=C(NNc1ncc(C(F)(F)F)cc1Cl)c1ccc(Cl)c(Cl)c1	-12%	u	0%	11µM*
SMILES	NPSR antag	Gal4-VP16 FLuc	B2AR arrestin	RORgamma inh
O=S(=O)(c1ccc(Cl)c(NC(=S)N/N=C/c2ccc(O)cc2)c1)N1CCOCC1	-26%	6.3µM*	0%	10µM*
COc1ccccc1C(=O)NCCC(=O)NCc1ccccn1	x	x	0%	x
CCOC(=O)c1cnc(-n2nc(C)cc2C)nc1Oc1ccc(C(=O)OC)cc1	3%	3%	-1%	-22%
CC[C@H](C)[C@H](NC(=O)[C@H](CO)NC(=O)[C@H](CC(N)=O)NC(=O)[C@H](CC(C)C)NC(=O)[C@H](Cc1ccc(O)cc1)NC(=O)[C@H](CCCCN)NC(=O)[C@H](CCCCN)NC(=O)[C@@H](NC(=O)[C@H](C)NC(=O)[C@H](CCSC)NC(=O)[C@H](CCC(N)=O)NC(=O)[C@H](CCCCN)NC(=O)[C@H](CCCNC(=N)N)NC(=O)[C@H](CC(C)C)NC(=O)[C@H](CCCNC(=N)N)NC(=O)[C@@H](NC(=O)[C@H](Cc1ccc(O)cc1)NC(=O)[C@H](CC(N)=O)NC(=O)[C@H](CC(=O)O)NC(=O)[C@@H](NC(=O)[C@H](Cc1ccccc1)NC(=O)[C@@H](NC(=O)[C@H](C)NC(=O)[C@H](CC(=O)O)NC(=O)[C@H](CO)NC(=O)[C@@H](N)Cc1cnc[nH]1)C(C)C)[C@@H](C)O)[C@@H](C)O)C(C)C)C(=O)N[C@@H](CC(C)C)C(=O)N[C@@H](CC(N)=O)C(N)=O	x	5%	x	-3%
O=C(O)c1ccc(NC2=C(Cl)C(=O)c3ccccc3C2=O)cc1	u	5%	0%	u
Cc1ccc(-c2cc(C(=O)Nc3ccccc3C)c3ccccc3n2)o1	7%[46.1 µM]	13µM*	-1%	u
O=C(c1ccccc1NS(=O)(=O)c1ccc(F)cc1)N1CCOCC1	x	3%	-1%	15%
CCCCN(CC)S(=O)(=O)c1ccc(C(=O)Nc2nnc(-c3cccs3)o2)cc1	-25%[46.1 µM]	0.13µM*	0%	0.028µM*
COc1ccc(C(=O)CSC#N)cc1OC	24%	u	0%	16µM*
O=C(N/N=C/c1ccccc1Cl)c1n[nH]c2c1CCCC2	7%	u	-2%	2.8µM*
CCc1cc(C(C)=O)c(O)cc1OCCCCCC(C)(C)c1nn[nH]n1	x	-10%	x	18%
Cc1ccc(S(=O)(=O)/N=C(/Sc2ccccc2C(=O)O)c2ccccc2)cc1	x	-2%	0%	-7%
CCN=C1S/C(=C\c2ccc(Sc3ccc(Cl)cc3)o2)C(=O)N1CC	0%[46.1 µM]	3%	0%	8%
CCCCCOc1ccc(/C(C)=N/NC2=NCCN2)cc1	x	-11%	-2%	u
O=C(NNC1=Nc2ccccc2SC1)c1ccc(Cl)cc1	-12%	5.6µM*	-1%	1.1µM*
O=C(NNC(=S)NC(=O)c1cccnc1)c1ccc(Cl)cc1	-7%[46.1 µM]	u	0%	10µM*
O=C(COC(=O)c1ccc[n+]([O-])c1)Nc1ccc([N+](=O)[O-])cc1Cl	x	x	0%	x
COc1cc2[nH]c(=S)nc(NCCC(C)C)c2cc1OC	-21%	8.9µM*	0%	4.5µM*
S=c1[nH]nc(COc2cccc3ccccc23)n1Cc1ccccc1	-40%	u	-1%	3.2µM*
CC1S/C(=N/N=C/c2ccco2)NC1=O (centres undefined)	-12%[46.1 µM]	u	0%	11µM*
CCCCNC(=O)Nc1ncn[nH]1	-8%	-1%	-1%	3%
COc1cccc(NC(=O)n2ncc3c(C)cccc32)c1	x	2.8µM*	0%	1.6µM*
COc1cc([N+](=O)[O-])ccc1NC(=O)CSc1nccn1C	4%	-17%	0%	2%
CCCN1C(=O)C(O)(CC(=O)c2ccc3c(c2)OCCO3)c2ccccc21 (centres undefined)	-6%[46.1 µM]	4%	-1%	35%
COc1ccc(Cn2c(O)c(/C=N/NC(=O)c3cccnc3)c3ccccc3c2=O)cc1	-23%	0%	-1%	6.3µM*
C/C(=N\NC(=O)C(c1ccccc1)c1ccccc1)c1ccc(O)cc1	x	0%	-1%	20%
O=C(Nc1nc2ccccc2n1CCOc1ccccc1)c1ccco1	-26%[46.1 µM]	5µM*	0%	2µM*
C[C@]12CC[C@H]3c4ccc(OC[C@H]5CO5)cc4CC[C@H]3[C@H]1CC[C@@H]2O	x	10%[10 µM]	x	-5%[10 µM]
C=CCOC(=O)C1=C(C)NC(=O)NC1/C=C/c1ccccc1 (centres undefined)	-10%[46.1 µM]	0%	5%	-15%
